Reference: ChEMBL document CHEMBL3988442, “University of Dundee, Small-Polar-MMV Screening Library” (2021)
For some assays here: Entries with a potency or affinity are not part of this list.

Tests used:
Design in all cases: scale not given: direction of the effect not stated beside the values
[1] = biological target: Protein translocase subunit SecA (Escherichia coli (strain K12)) (UniProt P10408); assay: Assay to Identify E. coli SecA ATPase Inhibitors; type: functional; settings: 30 µM
[2] = biological target: T1, Ubiquitin-activating enzyme e1, putative (Leishmania donovani (strain BPK282A1)) (UniProt E9BSI1); assay: Leishmania donovani Ubiquitin Activating Enzyme (LdE1); type: functional; settings: 30 µM
T1 sequence (whole entry): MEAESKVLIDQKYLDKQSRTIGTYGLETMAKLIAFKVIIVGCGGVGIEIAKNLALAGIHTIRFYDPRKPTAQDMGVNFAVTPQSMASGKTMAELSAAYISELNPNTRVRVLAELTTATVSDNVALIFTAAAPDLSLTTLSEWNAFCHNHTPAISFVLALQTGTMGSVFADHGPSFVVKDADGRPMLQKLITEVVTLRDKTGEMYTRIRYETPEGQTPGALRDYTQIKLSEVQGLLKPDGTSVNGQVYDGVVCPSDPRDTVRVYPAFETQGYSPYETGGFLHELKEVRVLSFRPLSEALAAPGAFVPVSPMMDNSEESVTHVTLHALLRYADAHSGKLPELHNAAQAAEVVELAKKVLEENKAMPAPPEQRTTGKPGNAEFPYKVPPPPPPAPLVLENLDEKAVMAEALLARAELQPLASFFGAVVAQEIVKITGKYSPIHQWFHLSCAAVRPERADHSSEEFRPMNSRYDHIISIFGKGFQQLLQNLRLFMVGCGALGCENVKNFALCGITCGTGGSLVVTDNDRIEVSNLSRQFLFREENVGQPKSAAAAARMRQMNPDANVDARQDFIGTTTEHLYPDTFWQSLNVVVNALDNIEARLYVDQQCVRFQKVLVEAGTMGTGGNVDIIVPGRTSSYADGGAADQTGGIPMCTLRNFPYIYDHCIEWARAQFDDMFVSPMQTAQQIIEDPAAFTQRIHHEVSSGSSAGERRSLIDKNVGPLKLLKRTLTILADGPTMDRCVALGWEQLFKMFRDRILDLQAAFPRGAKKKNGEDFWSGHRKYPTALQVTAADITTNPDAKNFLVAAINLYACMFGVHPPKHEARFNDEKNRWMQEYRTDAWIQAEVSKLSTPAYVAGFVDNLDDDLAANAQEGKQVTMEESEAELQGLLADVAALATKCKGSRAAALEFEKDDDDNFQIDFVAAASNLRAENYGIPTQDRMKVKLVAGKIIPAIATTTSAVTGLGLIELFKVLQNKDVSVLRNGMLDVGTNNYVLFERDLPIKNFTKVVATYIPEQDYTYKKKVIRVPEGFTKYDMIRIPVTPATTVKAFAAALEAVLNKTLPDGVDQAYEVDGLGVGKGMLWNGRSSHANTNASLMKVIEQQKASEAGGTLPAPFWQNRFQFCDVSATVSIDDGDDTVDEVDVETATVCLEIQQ

[3] = biological target: AMP-activated protein kinase, AMPK (Homo sapiens) (UniProt P54646+O43741+P54619+Q9UGJ0+Q9Y478+Q13131+Q9UGI9); assay: AMP-dependent Kinase enzyme assay. An in vitro enzyme assay that detects ADP turnover that is directly proportional to AMPK activity. This uses naive AMPK that is activated during the assay with MK-8722; type: functional; settings: 30 µM
[4] = biological target: Sialic acid-binding Ig-like lectin 9 (Homo sapiens) (UniProt Q9Y336); assay: Hs-Siglec9 ALPHAscreen SOP 20170721; settings: 10 µM
Trypanosoma cruzi = assay: Trypanosoma cruzi phosphomannomutase and mannose-1-phosphate guanylyltransferase assay; type: functional; settings: 10 µM
[5] = biological target: T2, Arginase-2, mitochondrial (Homo sapiens) (UniProt P78540); assay: in vitro enzyme assay to detect the production of urea directly proportional to the activity of Arginase II; type: functional; settings: 33.3 µM; further: in the data most compounds retested in dose-response had high values
T2 sequence (whole entry): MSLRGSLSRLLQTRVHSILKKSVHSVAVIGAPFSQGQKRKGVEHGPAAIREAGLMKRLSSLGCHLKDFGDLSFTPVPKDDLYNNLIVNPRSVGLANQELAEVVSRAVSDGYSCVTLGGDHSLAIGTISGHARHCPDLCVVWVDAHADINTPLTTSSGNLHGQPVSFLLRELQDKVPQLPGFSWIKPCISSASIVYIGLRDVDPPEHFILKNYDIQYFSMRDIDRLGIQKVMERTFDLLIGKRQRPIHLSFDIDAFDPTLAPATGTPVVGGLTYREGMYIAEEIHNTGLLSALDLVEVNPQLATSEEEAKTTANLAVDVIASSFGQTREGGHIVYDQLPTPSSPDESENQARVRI

[6] = biological target: T3, Proteasome subunit beta (Trypanosoma cruzi) (UniProt O96673); assay: Trypanosoma cruzi proteasome chymotrypsin-like activity (TcProtChymo) assay.; further: in the data most compounds retested in dose-response had high values; type: functional; settings: 9.37 µM
T3 sequence (whole entry): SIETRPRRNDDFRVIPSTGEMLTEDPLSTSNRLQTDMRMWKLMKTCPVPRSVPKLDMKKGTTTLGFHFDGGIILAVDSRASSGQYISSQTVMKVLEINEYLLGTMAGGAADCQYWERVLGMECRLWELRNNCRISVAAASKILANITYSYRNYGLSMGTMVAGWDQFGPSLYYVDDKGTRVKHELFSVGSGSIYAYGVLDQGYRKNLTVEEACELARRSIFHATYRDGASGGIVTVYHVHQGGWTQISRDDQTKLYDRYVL

Homo sapiens = organism: Homo sapiens; assay: To identify inhibition of the IFN signalling (Jak-Stat) pathway via expression of an eGFP reporter gene under the control of an IFN-stimulated response element (ISRE) containing MxA promoter.; type: functional; settings: 30 µM
[7] = biological target: T4, Tyrosyl-tRNA synthetase, putative (Trypanosoma cruzi (strain CL Brener)) (UniProt Q4DSP6); assay: Trypanosoma cruzi tyrosyl tRNA synthetase (TcYRS) _High Tyrosine SOP; type: functional; settings: 30 µM; further: in the data most compounds retested in dose-response had high values
T4 sequence (whole entry): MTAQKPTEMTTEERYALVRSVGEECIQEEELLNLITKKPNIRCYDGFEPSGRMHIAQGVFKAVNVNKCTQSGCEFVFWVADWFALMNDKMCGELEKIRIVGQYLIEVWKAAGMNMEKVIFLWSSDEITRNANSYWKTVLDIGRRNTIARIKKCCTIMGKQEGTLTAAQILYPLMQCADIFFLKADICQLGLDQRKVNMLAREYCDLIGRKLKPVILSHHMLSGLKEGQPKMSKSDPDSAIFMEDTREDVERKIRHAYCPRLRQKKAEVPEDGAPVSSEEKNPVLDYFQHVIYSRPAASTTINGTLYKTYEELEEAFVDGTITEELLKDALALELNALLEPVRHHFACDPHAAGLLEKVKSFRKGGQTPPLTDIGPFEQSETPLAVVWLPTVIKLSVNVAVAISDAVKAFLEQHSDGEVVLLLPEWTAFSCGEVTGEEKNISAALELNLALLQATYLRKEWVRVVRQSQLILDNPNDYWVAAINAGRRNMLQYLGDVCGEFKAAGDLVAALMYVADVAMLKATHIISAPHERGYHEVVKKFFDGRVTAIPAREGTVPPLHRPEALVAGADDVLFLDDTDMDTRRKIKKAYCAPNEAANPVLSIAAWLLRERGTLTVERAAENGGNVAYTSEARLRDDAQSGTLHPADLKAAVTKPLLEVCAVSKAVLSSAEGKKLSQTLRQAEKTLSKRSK

[8] = biological target: T4, Tyrosyl-tRNA synthetase, putative (Trypanosoma cruzi (strain CL Brener)); assay: Trypanosoma cruzi tyrosyl tRNA synthetase (TcYRS) SOP; type: functional; settings: 30 µM
[9] = biological target: Chromo domain-containing protein 1 (Saccharomyces cerevisiae (strain ATCC 204508 / S288c) (Baker's yeast)) (UniProt P32657); assay: ScCHD-1 Enzyme Inhibition Assay; type: functional; settings: 30 µM; further: in the data most compounds retested in dose-response had high values
Chain of Chromo domain-containing protein 1 (Saccharomyces cerevisiae (strain ATCC 204508 / S288c) (Baker's yeast)) (P32657 whole entry, the tested form may be a part): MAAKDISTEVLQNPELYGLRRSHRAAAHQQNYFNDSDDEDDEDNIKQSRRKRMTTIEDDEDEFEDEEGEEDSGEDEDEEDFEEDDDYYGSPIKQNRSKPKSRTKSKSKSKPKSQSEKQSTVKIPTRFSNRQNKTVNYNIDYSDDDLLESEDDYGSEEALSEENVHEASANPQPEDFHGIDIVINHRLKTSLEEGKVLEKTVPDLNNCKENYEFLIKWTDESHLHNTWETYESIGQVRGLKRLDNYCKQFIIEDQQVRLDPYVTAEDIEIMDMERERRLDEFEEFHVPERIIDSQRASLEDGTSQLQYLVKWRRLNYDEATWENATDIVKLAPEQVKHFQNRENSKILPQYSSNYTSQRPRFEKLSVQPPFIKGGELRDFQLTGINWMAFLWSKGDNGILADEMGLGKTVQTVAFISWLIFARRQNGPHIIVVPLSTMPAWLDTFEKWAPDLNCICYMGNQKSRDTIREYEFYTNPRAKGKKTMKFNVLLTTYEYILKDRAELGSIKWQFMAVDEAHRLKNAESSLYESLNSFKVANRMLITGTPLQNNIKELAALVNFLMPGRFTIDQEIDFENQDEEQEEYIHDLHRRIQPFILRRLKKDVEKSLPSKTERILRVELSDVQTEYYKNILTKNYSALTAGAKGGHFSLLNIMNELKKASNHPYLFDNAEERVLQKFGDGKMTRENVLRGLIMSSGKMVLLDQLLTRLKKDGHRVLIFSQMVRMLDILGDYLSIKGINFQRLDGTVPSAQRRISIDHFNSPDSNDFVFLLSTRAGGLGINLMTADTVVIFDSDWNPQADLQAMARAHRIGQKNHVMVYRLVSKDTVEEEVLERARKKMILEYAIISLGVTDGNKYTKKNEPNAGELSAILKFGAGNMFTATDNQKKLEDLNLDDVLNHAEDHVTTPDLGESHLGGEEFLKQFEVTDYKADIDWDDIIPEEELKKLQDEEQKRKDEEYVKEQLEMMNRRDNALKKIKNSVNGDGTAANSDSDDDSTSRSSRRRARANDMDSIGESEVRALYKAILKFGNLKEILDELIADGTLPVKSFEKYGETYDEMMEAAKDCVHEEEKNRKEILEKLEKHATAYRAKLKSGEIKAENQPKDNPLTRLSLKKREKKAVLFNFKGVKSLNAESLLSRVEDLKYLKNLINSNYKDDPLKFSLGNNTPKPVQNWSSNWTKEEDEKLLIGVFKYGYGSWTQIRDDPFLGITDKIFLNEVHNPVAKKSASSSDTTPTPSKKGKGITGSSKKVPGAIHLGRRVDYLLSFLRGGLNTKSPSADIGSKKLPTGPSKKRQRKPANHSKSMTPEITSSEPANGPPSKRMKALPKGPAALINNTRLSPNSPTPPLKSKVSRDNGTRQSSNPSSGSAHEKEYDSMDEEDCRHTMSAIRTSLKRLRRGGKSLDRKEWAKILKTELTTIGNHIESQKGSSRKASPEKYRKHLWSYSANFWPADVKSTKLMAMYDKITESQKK

Chain of Sialic acid-binding Ig-like lectin 9 (Homo sapiens) (Q9Y336 whole entry): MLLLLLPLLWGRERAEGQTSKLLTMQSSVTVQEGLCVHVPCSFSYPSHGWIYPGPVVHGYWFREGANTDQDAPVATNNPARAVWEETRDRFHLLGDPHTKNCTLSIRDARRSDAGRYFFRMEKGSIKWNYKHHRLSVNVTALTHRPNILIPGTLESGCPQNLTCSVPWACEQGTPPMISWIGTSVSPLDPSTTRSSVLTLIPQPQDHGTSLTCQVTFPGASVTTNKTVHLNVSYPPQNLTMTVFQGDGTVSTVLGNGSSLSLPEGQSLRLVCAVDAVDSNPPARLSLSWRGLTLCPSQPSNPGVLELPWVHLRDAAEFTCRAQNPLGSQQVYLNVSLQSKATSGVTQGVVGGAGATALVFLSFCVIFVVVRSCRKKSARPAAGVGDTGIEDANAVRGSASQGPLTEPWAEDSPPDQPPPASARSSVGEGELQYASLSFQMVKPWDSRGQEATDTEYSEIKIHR
Chain of Protein translocase subunit SecA (Escherichia coli (strain K12)) (P10408 whole entry): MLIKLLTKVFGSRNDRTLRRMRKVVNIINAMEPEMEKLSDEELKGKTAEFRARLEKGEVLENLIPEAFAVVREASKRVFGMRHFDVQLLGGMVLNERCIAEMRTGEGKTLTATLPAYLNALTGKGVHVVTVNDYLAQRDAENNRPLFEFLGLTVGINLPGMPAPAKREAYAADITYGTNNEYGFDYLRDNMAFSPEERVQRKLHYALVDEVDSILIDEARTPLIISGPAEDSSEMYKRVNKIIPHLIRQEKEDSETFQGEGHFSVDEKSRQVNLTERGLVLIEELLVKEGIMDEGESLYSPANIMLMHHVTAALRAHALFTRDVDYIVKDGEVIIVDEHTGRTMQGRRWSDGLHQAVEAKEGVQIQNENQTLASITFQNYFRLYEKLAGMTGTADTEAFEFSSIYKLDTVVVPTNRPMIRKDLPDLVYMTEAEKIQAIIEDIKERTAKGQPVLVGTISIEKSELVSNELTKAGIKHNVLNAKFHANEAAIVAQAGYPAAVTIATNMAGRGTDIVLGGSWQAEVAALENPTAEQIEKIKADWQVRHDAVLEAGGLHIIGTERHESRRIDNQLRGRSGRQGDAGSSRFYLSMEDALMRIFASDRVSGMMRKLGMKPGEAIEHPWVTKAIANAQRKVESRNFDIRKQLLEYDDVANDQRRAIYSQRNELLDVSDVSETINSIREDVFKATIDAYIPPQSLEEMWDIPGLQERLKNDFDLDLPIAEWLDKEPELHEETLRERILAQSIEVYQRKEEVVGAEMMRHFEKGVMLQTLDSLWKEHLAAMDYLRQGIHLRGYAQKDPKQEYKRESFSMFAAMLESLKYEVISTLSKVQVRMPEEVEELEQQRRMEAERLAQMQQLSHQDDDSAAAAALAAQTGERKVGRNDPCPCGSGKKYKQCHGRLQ

Row | Compound | Percent Effect [1] | Percent Effect [2] | Percent Effect [3] | Percent Effect [4] | Percent Effect (Trypanosoma cruzi) | Percent Effect [5] | Percent Effect [6] | Percent Effect (Homo sapiens) | Percent Effect [7] | Percent Effect [8] | Percent Effect [9]
1 | CCOc1cc(F)ccc1NS(=O)(=O)c1cc(C)c(C(=O)O)s1 | -9.09% | 8.11% | -10.6% | 28.9% | 4.59% | 0.248% | 8.15% | -8.12% | -5.38% | -1.24% | -11.4%
2 | O=C(NCCCOCC1CC1)Nc1cccnc1N1CCOCC1 | -3.08% | 2.7% | -5.79% | 0.4% | -5.27% | -1.67% | 21.1% | 10.8% | -21.8% | 3.66% | 14.9%
3 | COCCN1CCN(C(C)C(=O)Nc2ccnn2C(C)C)CC1 (stereo unspecified) | -4.97% | 2.7% | 2.76% | 0.97% | -1.95% | 0.417% | 7.35% | -1.59% | 4.95% | 1.22% | -1.09%
4 | O=C([C@@H]1COC[C@H]2CN(C3CCOCC3)C[C@H]21)N1CCCCO1 | 0.287% | 13.3% | -0.78% | -8.11% | 0.386% | -46.4% | 6.67% | 7.44% | 2.08% | 20% | -6.62%
5 | COc1ccc(C2(NC(=O)CCn3cncn3)CCCCC2)cc1 | -4.12% | 9.46% | 4.65% | 7.71% | 0.79% | 1.62% | 11.2% | -2% | 3.23% | 11.7% | -14.1%
6 | Cc1ccc(CNC(=O)NCc2csc(C)n2)cn1 | -2.07% | 17.7% | -8.56% | -3.48% | -3.31% | 8.37% | -1.56% | 0.522% | 5.42% | 16.5% | -6.06%
7 | CC(C)Oc1ncccc1CNC(=O)c1cc[nH]n1 | -3.9% | 8.11% | 0.642% | 2.46% | -3.3% | -0.802% | -0.18% | 3.02% | 2.46% | 6.17% | -2.93%
8 | Cn1nc(C2CN(C(=O)c3cscn3)C2)c2nccnc21 | -0.655% | 17.6% | -2.02% | -2.09% | 1.38% | 2.55% | 17.2% | 8.4% | 6.45% | 11.7% | -18.2%
9 | Cc1cnc(N2CCn3cc(CNC(=O)CC4CC4)nc3C2)nc1 | -3.53% | -2.67% | 7.96% | -5.68% | -2.76% | 2.1% | -6.78% | 10.1% | -8.51% | -16.7% | -5.33%
10 | CNC(=O)N1C[C@H]2CC[C@@]3(N=C(c4ccccc4)NC3=O)[C@H]2C1 | -5.03% | 2.6% | 0.951% | 7.17% | 9.73% | -67.6% | 9.48% | 12.9% | 2.15% | 11.1% | -1.88%
11 | CC(NC(=O)NCCCn1cccn1)c1ccc2c(c1)NC(=O)CO2 (stereo unspecified) | -6.96% | 25.3% | -6.75% | -5.5% | 10.1% | -3.42% | 10.2% | 15.4% | 8.37% | 29.1% | -10.1%
12 | CC(C)=CCN1CCOC(Cn2nc(C)cc2C)C1 (stereo unspecified) | 2.83% | 18.4% | 3.22% | -4.58% | -8.27% | -1.92% | 16.7% | 8.7% | 3.43% | 17.1% | -11.3%
13 | Cc1ccsc1-c1nnc(C2CCN(Cc3ccc(F)cc3)CC2)o1 | -4.79% | -9.46% | 14.3% | 4.24% | 7.31% | -4.87% | 10.8% | -11.7% | 3.23% | 3.9% | -15.5%
14 | CCC(CNC(=O)c1cc(OC)ccc1Br)N1CCc2ccccc2C1 (stereo unspecified) | 0.461% | 0% | 3.64% | 9.31% | -7.14% | -4.29% | 20.3% | 11.2% | -0.529% | -2.44% | -4.45%
15 | O=C(c1cscn1)N1CCC2(CCN(Cc3cccs3)CC2)C1 | -5.71% | 8.11% | 6.09% | -2.27% | 0.489% | 2.23% | 19% | 9.36% | 1.08% | 15.4% | 0.482%
16 | CC(C)C(=O)NC1CCN(Cc2cccc3c2OCCO3)CC1 | -2.08% | -1.27% | 4.8% | 0.497% | -2.36% | 3.66% | -2.06% | 17.1% | 2.08% | -2.53% | -21.1%
